Measurements reported in PubChem BioAssay (EPA / NIEHS).
Activity calls are given as the source filed them. How the source made its calls: active means hit-call score of the fitted dose curve at least 0.9, where 1 is the maximum; inactive means score below 0.9.

Experiment: ATG_ERE_CIS: Attagene CIS-FACTORIAL HepG2 Assay for Estrogen Response Element (ERE) (AID 2282940)
Details: HepG2 ERE cis-reporter, Attagene RNA transcript; actives raise or lower the signal
Procedure: ATG_CIS is a cell-based, multiplexed-readout assay that uses HepG2, a human liver cell line, with measurements taken at 24 hours after chemical dosing in a 24-well plate.ATG_ERE_CIS is one of 52 assay component(s) measured or calculated from the ATG_CIS assay. It is designed to make measurements of mRNA induction, a form of inducible reporter, as detected with fluorescence intensity signals by Reverse transcription polymerase chain reaction (RT-PCR) and Capillary electrophoresis technology.Data from the assay component ATG_ERE_CIS was analyzed into 1 assay endpoint. This assay endpoint, ATG_ERE_CIS, was analyzed with bidirectional fitting relative to DMSO as the negative control and baseline of activity. Using a type of inducible reporter, measures of mRNA for gain or loss-of-signal activity can be used to understand the reporter gene at the transcription factor-level as they relate to the gene ESR1. Furthermore, this assay endpoint can be referred to as a primary readout, because this assay has produced multiple assay endpoints where this one serves a reporter gene function. To generalize the intended target to other relatable targets, this assay endpoint is annotated to the nuclear receptor intended target family, where the subfamily is steroidal.
Human liver HepG2 cells are transiently transfected with multiple reporter transcription units (MRTUs) in 6-well plates using FuGene 6 reagent (Roche; 3 ml FuGene/1 mg DNA). The MRTU constructs are regulated by a cis-regulating element (promoter). […] A major difference between the CIS and TRANS system is that in CIS activities of endogenous TFs are measured, whereas the TRANS assay evaluates changes in activities of exogenous, chimeric NR-Gal4 proteins. […] At the end of 24 hour incubation, total RNA was isolated using TriZol reagent (Invitrogen). The isolated RNA is then reverse-transcribed using oligo(dT) primer and Mo-MLV reverse transcriptase (Invitrogen) with DNAse I (Ambion) treatment for 30 min. The one-tenth of the produced cDNA was amplified by PCR using Taq DNA polymerase (Invitrogen) and two reporter sequence-specific primers. The PCR products were fluorescently labeled by primer extension with 6-arboxyfluorescein (6-FAM) 5'-labeled reporter sequence-specific primer (2 min at 95 C, 20 s at 68 C and 10 min at 72 C) and these products were digested with 5U of HpaI (New England Biolabs) for 2h at 37 C. The fragments were purified using Qiaquick PCR columns (Qiagen), analyzed on an ABI 3130xL genetic analyzer (Applied Biosystems) with peak positions identified by using a set of X-rhodamine (ROX)-labeled MapMarker1000 molecular weight standards (BioVentures). The raw capillary electrophoresis data was processed using Attagraph software (Attagene).
For `CCCCCC(=O)OCCc1ccccc1`, the outcome was “inactive”.
For `CCCC(=O)c1cc(O)c(O)cc1O`, the outcome was “inactive”.
With `CN1[C@@H]2CC(OC(=O)[C@H](CO)c3ccccc3)C[C@H]1[C@@H]1O[C@@H]12` (stereo not given in full) the outcome was “inactive”.
For `OCCCCCO`, the outcome was “inactive”.
For `Clc1cccc(Cl)n1`, the outcome was “inactive”.
With `CC(=O)Nc1ccc(CC(=O)O)cc1` the outcome was “inactive”.
For `C[C@]12CC[C@H]3[C@@H](CCC4=CC(=O)CC[C@@]43C)[C@@H]1CC[C@@H]2C(=O)CO`, the AC50 was 0.635 µM (active).
For `CN(C)CCCN`, the outcome was “inactive”.
In the case of `NC(=O)Nc1ccc(Cl)cc1`, the outcome is reported as “inactive”.
In the case of `CC(=O)C=CC1=C(C)CCCC1(C)C`, the outcome is reported as “inactive”.
With `C=CC(=O)OCC(O)COc1ccccc1` (stereo not given) the outcome was “inactive”.
In the case of `CCCCCCCCCCCCCC(=O)O`, the outcome is reported as “inactive”.
With `C=C(C)C(=O)Nc1ccc(Cl)c(Cl)c1` the outcome was “inactive”.
For `CC(C)c1cccc(O)c1`, the AC50 was 104 µM (active).
With `Nc1cc(N)cc(C(=O)O)c1` the outcome was “inactive”.
For `NNc1nc(-c2ccc(N)cc2)cs1`, the outcome was “inactive”.
With `O=C1CCc2ccccc2O1` the outcome was “inactive”.
For `CN(C)c1ccc(O)c2c1C[C@H]1C[C@H]3[C@H](N(C)C)C(=O)C(C(N)=O)=C(O)[C@@]3(O)C(=O)C1=C2O`, the outcome was “inactive”.
With `CCCCOCCOCCOCCOCCO` the outcome was “inactive”.
With `CCC(O)CO` (stereo not given) the outcome was “inactive”.
In the case of `O=C(O)COCCN1CCN(C(c2ccccc2)c2ccc(Cl)cc2)CC1` (stereo not given), the AC50 is reported as 18.8 µM (active).
With `CC1COc2ccccc2N1C(=O)C(Cl)Cl` (stereo not given) the outcome was “inactive”.
With `O=C(OCc1ccccc1)C(=O)OCc1ccccc1` the outcome was “inactive”.
With `C=C(C)C(=O)O[C@H]1C[C@@H]2CC[C@@]1(C)C2(C)C` the AC50 was 60.7 µM (active).
For `COc1ccc(OC)c(OC)c1`, the outcome was “inactive”.
In the case of `CC(C)C(C)(C)C(C)(C)C(C)(C)S`, the outcome is reported as “inactive”.
In the case of `CC(C)(N)CO`, the outcome is reported as “inactive”.
For `CC(C)(Oc1ccc(CCNC(=O)c2ccc(Cl)cc2)cc1)C(=O)O`, the outcome was “inactive”.
In the case of `COc1cc2ncnc(Nc3cccc(Cl)c3)c2cc1OC`, the outcome is reported as “inactive”.
In the case of `Cc1ncc([N+](=O)[O-])n1C`, the outcome is reported as “inactive”.
With `Cc1ccc2n[nH]nc2c1` the outcome was “inactive”.
With `O=C(Nc1ccccc1)c1cc([N+](=O)[O-])ccc1Cl` the outcome was “inactive”.
In the case of `CC(CCO)CCc1ccccc1` (stereo not given), the AC50 is reported as 24.2 µM (active).
In the case of `Nc1cccc(S(=O)(=O)c2cccc(N)c2)c1`, the outcome is reported as “inactive”.
For `C=C(C)C(=O)O`, the outcome was “inactive”.
For `NC(=O)c1ccccc1Cl`, the outcome was “inactive”.
With `CC(C)Oc1ccccc1O` the outcome was “inactive”.
For `CCCCCCCCCC=O`, the outcome was “inactive”.
In the case of `Nc1ccc(F)c([N+](=O)[O-])c1`, the outcome is reported as “inactive”.
For `BrC1CCC(Br)C(Br)CCC(Br)C(Br)CCC1Br` (stereo not given), the outcome was “inactive”.
